Compounds without any hit were thinned out: in the full panel of roughly 83,000, 20% have a hit.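 96-well plates, one dose, 48 hours. Percent growth reported; active if below 10.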 Values without a mark were called inactive. The source made the active and inactive calls.

What all share (assay): NCI-60 one-dose screen, 48 h (100 = growth as untreated, 0 = no growth, -100 = all killed)
Details in all cases: 10 µM unless noted

Experiment [1] deals with NCI-H23 lung.
Experiment [2] concerns NCI-H226 lung.
The test system of experiment [3] is NCI-H322M lung.
Experiment [4] has as its system HOP-62 NSCLC.
The subject of experiment [5] is NCI-H460 lung.
For experiment [6], the system named is HOP-92 NSCLC.
Experiment [7] has as its system NCI-H522 lung.
In experiment [8] the test system is A549/ATCC NSCLC.
The test system of experiment [9] is 786-0 renal.
The subject of experiment [10] is COLO 205 colon.

Turning to `O=c1ccc2cc3ccccc3cc2[nH]1`, the growth was 93.1% in experiment [1]; 94% in [2]; 114% in [3]; 95.4% in [4]; 93.8% in experiment [5]; 84.8% in experiment [6]. Besides, the growth is 98.8% in experiment [7], 102% in experiment [8], 103% in experiment [9] and 121% in [10].

Consider `CCC(C)[C@@H]1NC(=O)[C@@H]2CCCN2C(=O)[C@H](Cc2ccccc2)NC(=O)[C@@H]2CCCN2C(=O)[C@H](Cc2ccccc2)NC(=O)[C@@H]2CCCN2C(=O)[C@H](Cc2ccccc2)NC1=O` (stereo not given in full), for which the growth in experiment [1] is 113%; in experiment [2], 109%; in experiment [3] it was 127%; in experiment [4], 103%; in experiment [5], 104%; in experiment [6] it was 95.3%. Moreover, the growth is 96.3% in [7], 101% in [8], 109% in experiment [9] and 108% in experiment [10].

Turning to `CC(C)(C)c1nn(-c2ccccc2)c2c1CC1(CN2Cc2ccc3c(c2)OCO3)C(=O)c2ccccc2C1=O`, the growth in [1] is 106%; in experiment [2], 110%; in experiment [3], 107%; in experiment [4], 97.3%; in [5], 112%; in [6], 97.2%. Besides, the growth in experiment [7] was 141%; in experiment [8], 79.4%; in experiment [9], 98.4%; in [10] it was 108%.

Take `COc1ccc(S(=O)(=O)NCCCNc2nccc(-c3c(-c4cccc(N)c4)nc4sccn34)n2)cc1`: the growth in experiment [1] is 97.4%; in experiment [2] it was 89.4%; in experiment [3], 101%; in experiment [4] it was 117%; in experiment [5], 97.1%; in experiment [6], 92.8%. Further, the growth in experiment [7] is 101%; in [8], 99.7%; in experiment [9], 92.1%; in experiment [10] it was 75.8%.

For the compound `O=C(Cc1ccccc1)c1ccc(Cl)cc1`, the growth is 95.4% in [1]; 99% in [2]; 108% in experiment [3]; 100% in experiment [4]; 109% in experiment [5]; 104% in experiment [6]. For the same compound, the growth was 93.8% in experiment [7], 69.3% in experiment [8], 94.5% in [9] and 125% in experiment [10].

As to `O=S(=O)(NCCCNc1cc(-c2cn(-c3ccccc3)nc2-c2ccccc2)ccn1)c1ccc(C(F)(F)F)cc1`, the growth in [1] is 58.7%; in experiment [2] it was 54.3%; in [3], 66.8%; in [4], 82%; in experiment [5], 50.7%; in [6] it was 32.2%. The growth in [7] is 72.1%; in [8] it was 40.9%; in [9], 29%; in experiment [10], 33.1%.

For the compound `O=C(CO[N+](=O)[O-])Nc1ccc(C(=O)/C=C/c2ccc(Cl)cc2)cc1`, the growth is 5.49% (active) in experiment [1]; 81.7% in [2]; 71.5% in [3]; 94.1% in experiment [4]; 84.9% in [5]; 66.8% in experiment [6]. For the same compound, the growth was 38.7% in experiment [7], 67.6% in [8], 75% in [9] and 36.1% in [10].

As for `CC1=C(NCCN2CCCC2)C(=O)c2c(OCc3cccc(Cl)c3)cccc2C1=O`, the growth in [1] is 81.4%; in experiment [2], 94.1%; in experiment [3], 75.8%; in [4] it was 78.4%; in experiment [5], 83.1%; in experiment [6] it was 60.6%. Also, the growth in [7] is 82.9%; in experiment [8], 77.2%; in experiment [9], 63.3%; in experiment [10], 69.7%.

`Nc1cc(-c2nc3sccn3c2-c2ccnc(NCCCNS(=O)(=O)c3ccc(F)cc3)n2)ccc1F`: the growth in experiment [1] is 63.5%; in experiment [2] it was 50.7%; in [3], 69.9%; in experiment [4], 78.1%; in experiment [5] it was 47.4%; in experiment [6], 96.9%. Besides, the growth in experiment [7] is 48%; in experiment [8], 41.4%; in experiment [9], 61.3%; in experiment [10] it was 32.4%.

As for `N#Cc1c2c(nc3n[nH]c(N)c13)CCCC2`, the growth is 99.6% in experiment [1]; 110% in experiment [2]; 128% in experiment [3]; 100% in experiment [4]; 108% in experiment [5]; 79% in experiment [6]. Besides, the growth in [7] is 104%; in experiment [8], 108%; in [9] it was 106%; in experiment [10], 148%.

Turning to `CCCCCCCCCCCCCCCCCCSC1=CC(=O)C(OC)=C(OC)C1=O`, the growth was 89.8% in experiment [1]; 96.7% in experiment [2]; 114% in experiment [3]; 108% in experiment [4]; 105% in [5]; 56.5% in experiment [6]. Moreover, the growth was 94.5% in experiment [7], 103% in experiment [8], 120% in [9] and 111% in experiment [10].

On to `COc1ccc(C(=O)/C=C/c2c(Cl)c3c(c(OC)c2Cl)OCC(=O)N3)cc1`, for which the growth in [1] was 43.1%; in experiment [2], 62.9%; in experiment [3], 79.8%; in experiment [4], 21%; in experiment [5] it was 12%; in experiment [6], 74.5%. Also, the growth was 12.7% in experiment [7], 61.1% in experiment [8], 58.2% in experiment [9] and 62.1% in [10].

On to `O=C(O)c1cccnc1Br`, for which the growth was 98.1% in experiment [1]; 99.8% in experiment [2]; 112% in [3]; 96.2% in experiment [4]; 113% in experiment [5]; 115% in [6]. The growth in [7] is 84.8%; in experiment [8], 101%; in [9], 90.2%; in [10], 115%.

As for `COc1cccc(-c2nc3sccn3c2-c2ccnc(NCCCNS(=O)(=O)c3ccc(Cl)cc3)c2)c1`, the growth is 54.4% in experiment [1]; 42% in [2]; 74.4% in experiment [3]; 88.7% in experiment [4]; 49.9% in experiment [5]; 72% in [6]. Besides, the growth in experiment [7] is 55.5%; in experiment [8], 40.8%; in experiment [9] it was 58.4%; in experiment [10], 44.9%.

These data come from PubChem BioAssay (NCI).
